According to the supplement of paper PMC7411054:
Where a name gives a salt, the structure may show the parent alone.

Experiments:
Conditions in all cases: treatment time: 24 h
A549-ACTB-RAB5A [1] = test: lowest phenotypically active concentration; higher = less potent
How it was run: (§1)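 After 24 h at 0.3, 1, 3 or 9 µM, with four wells per treatment, fifteen gene-edited A549, HepG2 and WPMY1 reporter lines carrying BFP, GFP and RFP/FusionRed were imaged live. Each well's live-cell features were expressed relative to solvent control wells. Deviation required ≥3 of 4 wells past the 95th percentile of control Euclidean distances, and reproducibility a median replicate Pearson correlation over the 95th percentile of non-replicates. Phenotypic activity rested on both.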

HepG2-ACTB-RAB5A [2] = test: as above
How it was run: as §1

A549-ACTB-RAB5A [3] = test: phenotypically active (imaging signature differs from DMSO and reproducible) at any of 0.3-9 uM (binary (1 = active, 0 = inactive)); higher = active
How it was run: as §1

A549-CANX-COX4 = test: as above
How it was run: as §1

A549-GM130-SQSTM1 [4] = test: as above
How it was run: as §1

A549-TP53BP1-CLTA = test: as above
How it was run: as §1

A549-TUBA1B-RELA [5] = test: as above
How it was run: as §1

HepG2-ACTB-RAB5A [6] = test: as above
How it was run: as §1

HepG2-CANX-COX4 = test: as above
How it was run: as §1

HepG2-GM130-SQSTM1 = test: as above
How it was run: as §1

HepG2-TP53BP1-CLTA = test: as above
How it was run: as §1

HepG2-TUBA1B-RELA = test: as above
How it was run: as §1

WPMY1-ACTB-RAB5A = test: as above
How it was run: as §1

WPMY1-CANX-COX4 = test: as above
How it was run: as §1

WPMY1-GM130-SQSTM1 [7] = test: as above
How it was run: as §1

WPMY1-TP53BP1-CLTA = test: as above
How it was run: as §1

WPMY1-TUBA1B-RELA = test: as above
How it was run: as §1

A549-TUBA1B-RELA [8] = test: lowest phenotypically active concentration; higher = less potent
How it was run: as §1

WPMY1-GM130-SQSTM1 [9] = test: as above
How it was run: as §1

A549-GM130-SQSTM1 [10] = test: as above
How it was run: as §1

Row | Compound | lowest phenotypically active concentration (A549-ACTB-RAB5A [1]) [µM] | lowest phenotypically active concentration (HepG2-ACTB-RAB5A [2]) [µM] | phenotypically active (A549-ACTB-RAB5A [3]) | phenotypically active (A549-CANX-COX4) | phenotypically active (A549-GM130-SQSTM1 [4]) | phenotypically active (A549-TP53BP1-CLTA) | phenotypically active (A549-TUBA1B-RELA [5]) | phenotypically active (HepG2-ACTB-RAB5A [6]) | phenotypically active (HepG2-CANX-COX4) | phenotypically active (HepG2-GM130-SQSTM1) | phenotypically active (HepG2-TP53BP1-CLTA) | phenotypically active (HepG2-TUBA1B-RELA) | phenotypically active (WPMY1-ACTB-RAB5A) | phenotypically active (WPMY1-CANX-COX4) | phenotypically active (WPMY1-GM130-SQSTM1 [7]) | phenotypically active (WPMY1-TP53BP1-CLTA) | phenotypically active (WPMY1-TUBA1B-RELA) | lowest phenotypically active concentration (A549-TUBA1B-RELA [8]) [µM] | lowest phenotypically active concentration (WPMY1-GM130-SQSTM1 [9]) [µM] | lowest phenotypically active concentration (A549-GM130-SQSTM1 [10]) [µM]
1 | O=C(CCCCCCC(=O)NO)NO | 9 | 9 | 1 (active) | 0 (inactive) | 0 (inactive) | 0 (inactive) | 0 (inactive) | 1 (active) | 0 (inactive) | 0 (inactive) | 0 (inactive) | 0 (inactive) | 0 (inactive) | 0 (inactive) | 0 (inactive) | 0 (inactive) | 0 (inactive) | – | – | –
2 | O=C(/C=C/c1ccc2ccccc2n1)c1ccncc1 | 9 | 3 | 1 (active) | 0 (inactive) | 0 (inactive) | 0 (inactive) | 1 (active) | 1 (active) | 0 (inactive) | 1 (active) | 0 (inactive) | 1 (active) | 1 (active) | 0 (inactive) | 1 (active) | 1 (active) | 1 (active) | 9 | 9 | –
3 | Cc1ccc(NC(=O)c2cccc(C(C)(C)C#N)c2)cc1Nc1ccc2ncn(C)c(=O)c2c1 | 1 | ≤ 0.3 | 1 (active) | 0 (inactive) | 0 (inactive) | 1 (active) | 1 (active) | 1 (active) | 1 (active) | 1 (active) | 1 (active) | 1 (active) | 1 (active) | 1 (active) | 1 (active) | 1 (active) | 0 (inactive) | 9 | 3 | –
4 | Cn1cc(-c2cnc3ccc4ccc(CS(=O)(=O)NCc5ccccn5)cc4c(=O)c3c2)cn1 | 9 | – | 1 (active) | 0 (inactive) | 0 (inactive) | 0 (inactive) | 1 (active) | 0 (inactive) | 0 (inactive) | 0 (inactive) | 0 (inactive) | 0 (inactive) | 0 (inactive) | 1 (active) | 0 (inactive) | 0 (inactive) | 0 (inactive) | 9 | – | –
5 | O=C(Nc1ccncc1)c1cc([N+](=O)[O-])ccc1Cl | 3 | 9 | 1 (active) | 0 (inactive) | 0 (inactive) | 1 (active) | 1 (active) | 1 (active) | 1 (active) | 1 (active) | 1 (active) | 1 (active) | 0 (inactive) | 1 (active) | 1 (active) | 0 (inactive) | 1 (active) | 9 | 9 | –
6 | CCOC(=O)c1c2c3c(cccc3[nH]c1=O)C(=O)c1ccccc1-2 | 1 | – | 1 (active) | 0 (inactive) | 1 (active) | 0 (inactive) | 0 (inactive) | 0 (inactive) | 0 (inactive) | 0 (inactive) | 1 (active) | 0 (inactive) | 0 (inactive) | 0 (inactive) | 0 (inactive) | 0 (inactive) | 0 (inactive) | – | – | 1
7 | CC1(CN2CCC(n3c(=O)[nH]c4ccccc43)CC2)OCc2ccccc2-n2cccc21 (centres undefined) | 9 | – | 1 (active) | 0 (inactive) | 0 (inactive) | 0 (inactive) | 1 (active) | 0 (inactive) | 0 (inactive) | 0 (inactive) | 0 (inactive) | 0 (inactive) | 0 (inactive) | 0 (inactive) | 1 (active) | 0 (inactive) | 0 (inactive) | 9 | 3 | –
8 | CCC(C)(C)C(=O)O[C@H]1C[C@@H](C)C=C2C=C[C@H](C)[C@H](CC[C@@H]3C[C@@H](O)CC(=O)O3)[C@H]21 [Simvastatin] | 3 | 1 | 1 (active) | 0 (inactive) | 0 (inactive) | 1 (active) | 0 (inactive) | 1 (active) | 1 (active) | 1 (active) | 1 (active) | 1 (active) | 1 (active) | 1 (active) | 1 (active) | 1 (active) | 1 (active) | – | 1 | –
9 | CCN1/C(=C/C(C)=O)Sc2ccc(O)cc21 | 9 | 9 | 1 (active) | 0 (inactive) | 0 (inactive) | 1 (active) | 0 (inactive) | 1 (active) | 0 (inactive) | 0 (inactive) | 0 (inactive) | 0 (inactive) | 1 (active) | 0 (inactive) | 0 (inactive) | 1 (active) | 0 (inactive) | – | – | –
10 | CNCC[C@H](Oc1cccc2ccccc12)c1cccs1 [duloxetine] | 9 | – | 1 (active) | 0 (inactive) | 0 (inactive) | 0 (inactive) | 1 (active) | 0 (inactive) | 0 (inactive) | 0 (inactive) | 0 (inactive) | 0 (inactive) | 0 (inactive) | 0 (inactive) | 0 (inactive) | 0 (inactive) | 0 (inactive) | 9 | – | –
11 | COc1cc(OC)c2c(=O)[nH]c(-c3cc(C)c(OCCO)c(C)c3)nc2c1 [apabetalone] | 9 | 9 | 1 (active) | 0 (inactive) | 1 (active) | 0 (inactive) | 0 (inactive) | 1 (active) | 1 (active) | 1 (active) | 0 (inactive) | 0 (inactive) | 0 (inactive) | 0 (inactive) | 0 (inactive) | 1 (active) | 1 (active) | – | – | 9
12 | Fc1ccccc1Nc1nc2nonc2nc1Nc1ccccc1F | 9 | – | 1 (active) | 0 (inactive) | 1 (active) | 0 (inactive) | 1 (active) | 0 (inactive) | 0 (inactive) | 0 (inactive) | 1 (active) | 1 (active) | 1 (active) | 1 (active) | 0 (inactive) | 0 (inactive) | 0 (inactive) | 9 | – | 3
13 | CNC(=O)c1cc(Oc2ccc(NC(=O)Nc3ccc(Cl)c(C(F)(F)F)c3)c(F)c2)ccn1 [regorafenib] | 9 | 3 | 1 (active) | 0 (inactive) | 0 (inactive) | 1 (active) | 0 (inactive) | 1 (active) | 1 (active) | 1 (active) | 1 (active) | 1 (active) | 0 (inactive) | 0 (inactive) | 0 (inactive) | 1 (active) | 0 (inactive) | – | – | –
14 | Nc1ccc(N=Nc2ccccc2)c(N)n1 [phenazopyridine] | ≤ 0.3 | – | 1 (active) | 0 (inactive) | 1 (active) | 0 (inactive) | 0 (inactive) | 0 (inactive) | 0 (inactive) | 0 (inactive) | 0 (inactive) | 0 (inactive) | 0 (inactive) | 0 (inactive) | 1 (active) | 0 (inactive) | 0 (inactive) | – | 3 | 1
15 | Cc1ccc(S(=O)(=O)n2c(N)nc3ccccc32)cc1 | 9 | 9 | 1 (active) | 0 (inactive) | 0 (inactive) | 0 (inactive) | 0 (inactive) | 1 (active) | 0 (inactive) | 0 (inactive) | 0 (inactive) | 0 (inactive) | 0 (inactive) | 0 (inactive) | 0 (inactive) | 0 (inactive) | 0 (inactive) | – | – | –
16 | O=S(=O)(c1cccc2cnccc12)N1CCNCC1 | 3 | 9 | 1 (active) | 0 (inactive) | 0 (inactive) | 1 (active) | 1 (active) | 1 (active) | 1 (active) | 1 (active) | 1 (active) | 1 (active) | 1 (active) | 1 (active) | 1 (active) | 1 (active) | 1 (active) | 9 | 9 | –
17 | CCC(=O)N1CCOc2c(cc(-c3ccc(OC)c(OC)c3)cc2OC[C@H]2CCCN(C)C2)C1 | 9 | 9 | 1 (active) | 0 (inactive) | 0 (inactive) | 0 (inactive) | 1 (active) | 1 (active) | 1 (active) | 0 (inactive) | 0 (inactive) | 1 (active) | 0 (inactive) | 1 (active) | 0 (inactive) | 0 (inactive) | 0 (inactive) | 9 | – | –
18 | CC(C)NC[C@H](O)COc1cccc2ccccc12 [(S)-(-)-Propranolol hydrochloride] | – | – | 0 (inactive) | 0 (inactive) | 1 (active) | 0 (inactive) | 0 (inactive) | 0 (inactive) | 0 (inactive) | 0 (inactive) | 0 (inactive) | 0 (inactive) | 0 (inactive) | 0 (inactive) | 0 (inactive) | 0 (inactive) | 0 (inactive) | – | – | 9
19 | N=C1NC(=O)/C(=C\c2ccc(O)cc2)S1 [Mirin] | 9 | – | 1 (active) | 0 (inactive) | 0 (inactive) | 0 (inactive) | 0 (inactive) | 0 (inactive) | 0 (inactive) | 0 (inactive) | 0 (inactive) | 0 (inactive) | 1 (active) | 0 (inactive) | 0 (inactive) | 0 (inactive) | 0 (inactive) | – | – | –
20 | Cc1cccc(-c2nn(C(=S)Nc3ccccc3)cc2-c2ccnc3ccccc23)n1 | – | 9 | 0 (inactive) | 1 (active) | 1 (active) | 0 (inactive) | 1 (active) | 1 (active) | 1 (active) | 1 (active) | 1 (active) | 1 (active) | 1 (active) | 1 (active) | 1 (active) | 1 (active) | 1 (active) | 3 | 9 | 9
21 | CC(C)(C(=O)c1cccnc1)c1cccnc1 [metyrapone] | – | – | 0 (inactive) | 0 (inactive) | 1 (active) | 0 (inactive) | 0 (inactive) | 0 (inactive) | 0 (inactive) | 0 (inactive) | 0 (inactive) | 0 (inactive) | 0 (inactive) | 0 (inactive) | 0 (inactive) | 0 (inactive) | 0 (inactive) | – | – | 9
22 | Cc1c[nH]c2ncnc(-c3ccc(NC(=O)N(CCO)c4ccccc4)cc3)c12 | 9 | – | 1 (active) | 0 (inactive) | 0 (inactive) | 0 (inactive) | 0 (inactive) | 0 (inactive) | 0 (inactive) | 0 (inactive) | 0 (inactive) | 0 (inactive) | 0 (inactive) | 0 (inactive) | 0 (inactive) | 0 (inactive) | 1 (active) | – | – | –
23 | CCOC(=O)C1=C[C@]2(CC)CCCN3CCc4c(n1c1ccccc41)[C@@H]32 [Vinpocetine] | 9 | 9 | 1 (active) | 0 (inactive) | 0 (inactive) | 0 (inactive) | 0 (inactive) | 1 (active) | 0 (inactive) | 0 (inactive) | 0 (inactive) | 0 (inactive) | 0 (inactive) | 0 (inactive) | 1 (active) | 0 (inactive) | 0 (inactive) | – | 9 | –
